# Measurements from PubChem BioAssay (NCATS).
# Records with an inconclusive call do not appear. Where a call stands in place of a potency, no number is given. Calls of active or inactive are those of the source. Unless noted, calls come from the whole dose curve; as a rule, active = well fitted curve in the direction sought with a large enough effect; inconclusive = small, poorly fitted or top-dose-only effect, or another doubt; inactive = no such curve, though single readings can be large; an effect the other way counts as inactive or inconclusive.
# Experiments:
# [1] = molecular target: Endonuclease 4 (Escherichia coli (strain K12)) (UniProt P0A6C1); test: Counterscreen for APE1 Inhibitors: qHTS Validation Assay for Inhibitors of Endonuclease IV (AID 1708)
# Summary of the method: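 E. coli EndoIV at 2 nM final, preincubated 15 min at room temperature with compound, then 50 nM TAMRA/BHQ-2 THF abasic-site duplex added. Buffer: 50 mM Tris-HCl pH 7.5, 50 mM NaCl, 2 mM MgCl2, 1 mM DTT, 0.01% Tween-20. Kinetic fluorescence increase, third minus first read.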
# [2] = qHTS for differential inhibitors of proliferation of Plasmodium falciparum line 7G8 (AID 1815);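 note: parasite growth measured after three days of incubation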; note: potency is the fitted concentration of half-maximal effect
# [3] = qHTS for differential inhibitors of proliferation of Plasmodium falciparum line GB4 (AID 1816); settings: Potency: Plasmodium falciparum GB4 proliferation inhibition;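 note: parasite growth measured after 72 h incubation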; note: potency is the fitted concentration of half-maximal effect
# [4] = qHTS for differential inhibitors of proliferation of Plasmodium falciparum line 3D7 (AID 1876); note: potency is the fitted concentration of half-maximal effect
# [5] = qHTS for differential inhibitors of proliferation of Plasmodium falciparum line Dd2 (AID 1882); settings: Potency: Plasmodium falciparum Dd2 proliferation inhibition; note: nearly all actives have a fitted effect of over 65% in size; note: potency is the fitted concentration of half-maximal effect
# Summary of the method: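 Dd2-infected erythrocytes (0.3% parasitemia, 2.5% hematocrit final) incubated with compound 72 h at 37 C, 5% CO2; lysed with saponin/Triton buffer containing SYBR Green I, incubated overnight in the dark, then read by fluorescence (485/535 nm). Normalized to 0.29 uM artemisinin and DMSO.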
# [6] = qHTS for differential inhibitors of proliferation of Plasmodium falciparum line W2 (AID 1883); settings: Potency: Plasmodium falciparum W2 proliferation inhibition;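 note: parasites grown with compound for 72 h before lysis and staining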; note: potency is the fitted concentration of half-maximal effect
# [7] = qHTS for differential inhibitors of proliferation of Plasmodium falciparum line HB3 (AID 1886); settings: Potency: Plasmodium falciparum HB3 proliferation inhibition;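 note: parasites grown with compound for 72 h before SYBR Green readout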; note: potency is the fitted concentration of half-maximal effect
# [8] = molecular target: Ferritin light chain (Equus caballus) (UniProt P02791); test: qHTS Validation Assay for Identification of Novel General Anesthetics (AID 2323)
# Chain of Ferritin light chain (Equus caballus) (P02791 2-175 limits assumed): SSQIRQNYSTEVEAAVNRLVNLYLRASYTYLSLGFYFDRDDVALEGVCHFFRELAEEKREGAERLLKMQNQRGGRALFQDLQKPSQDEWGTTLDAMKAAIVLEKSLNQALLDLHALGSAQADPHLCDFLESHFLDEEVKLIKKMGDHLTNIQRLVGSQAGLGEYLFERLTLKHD
# Summary of the method: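 10 uM horse-spleen apoferritin + 1-AMA (50% saturated, PBS); cpd pin-transferred, 10 min RT. Ex 380/Em 535 nm endpoint. Activity normalized between free 1-AMA and 1-AMA/apoferritin; 4-parameter Hill fit of concentration-response.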
# [9] = molecular target: ATP-dependent DNA helicase Q1 (Homo sapiens) (UniProt P46063); test: qHTS Validation Assay for Inhibitors of RecQ-Like Dna Helicase 1 (RECQ1) (AID 2353)
# Chain of ATP-dependent DNA helicase Q1 (Homo sapiens) (P46063 whole entry, looked up): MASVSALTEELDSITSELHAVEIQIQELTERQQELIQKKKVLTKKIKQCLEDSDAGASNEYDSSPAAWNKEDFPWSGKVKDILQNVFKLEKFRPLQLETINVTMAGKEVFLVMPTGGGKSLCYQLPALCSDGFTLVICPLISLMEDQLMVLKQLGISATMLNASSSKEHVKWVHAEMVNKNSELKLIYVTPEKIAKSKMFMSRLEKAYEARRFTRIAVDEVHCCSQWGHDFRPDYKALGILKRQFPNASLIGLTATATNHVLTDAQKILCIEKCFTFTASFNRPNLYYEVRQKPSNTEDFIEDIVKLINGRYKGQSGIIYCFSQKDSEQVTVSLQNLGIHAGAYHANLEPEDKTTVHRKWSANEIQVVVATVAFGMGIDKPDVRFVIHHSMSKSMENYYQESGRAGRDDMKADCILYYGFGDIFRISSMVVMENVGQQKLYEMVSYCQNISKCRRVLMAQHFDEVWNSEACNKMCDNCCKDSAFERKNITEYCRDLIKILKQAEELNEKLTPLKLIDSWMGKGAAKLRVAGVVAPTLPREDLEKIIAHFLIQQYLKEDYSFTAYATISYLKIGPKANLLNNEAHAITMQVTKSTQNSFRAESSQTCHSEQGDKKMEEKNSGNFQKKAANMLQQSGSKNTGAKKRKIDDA
# Summary of the method: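 50 nM RECQ1T1 preincubated 15 min with compound in Tris pH 8.0 buffer with MgCl2, DTT, Tween-20 and 2.5 ug/ml poly(dI-dC); started with 200 nM TAMRA/BHQ-2 forked duplex and 2 mM ATP. Unwinding read as fluorescence (525/598 nm), two reads 2 h apart.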
# [10] = molecular target: RecQ-like DNA helicase BLM (Homo sapiens) (UniProt P54132); test: qHTS Validation Assay for Inhibitors of Bloom's syndrome helicase (BLM) (AID 2364)
# Chain of RecQ-like DNA helicase BLM (Homo sapiens) (P54132 whole entry, looked up): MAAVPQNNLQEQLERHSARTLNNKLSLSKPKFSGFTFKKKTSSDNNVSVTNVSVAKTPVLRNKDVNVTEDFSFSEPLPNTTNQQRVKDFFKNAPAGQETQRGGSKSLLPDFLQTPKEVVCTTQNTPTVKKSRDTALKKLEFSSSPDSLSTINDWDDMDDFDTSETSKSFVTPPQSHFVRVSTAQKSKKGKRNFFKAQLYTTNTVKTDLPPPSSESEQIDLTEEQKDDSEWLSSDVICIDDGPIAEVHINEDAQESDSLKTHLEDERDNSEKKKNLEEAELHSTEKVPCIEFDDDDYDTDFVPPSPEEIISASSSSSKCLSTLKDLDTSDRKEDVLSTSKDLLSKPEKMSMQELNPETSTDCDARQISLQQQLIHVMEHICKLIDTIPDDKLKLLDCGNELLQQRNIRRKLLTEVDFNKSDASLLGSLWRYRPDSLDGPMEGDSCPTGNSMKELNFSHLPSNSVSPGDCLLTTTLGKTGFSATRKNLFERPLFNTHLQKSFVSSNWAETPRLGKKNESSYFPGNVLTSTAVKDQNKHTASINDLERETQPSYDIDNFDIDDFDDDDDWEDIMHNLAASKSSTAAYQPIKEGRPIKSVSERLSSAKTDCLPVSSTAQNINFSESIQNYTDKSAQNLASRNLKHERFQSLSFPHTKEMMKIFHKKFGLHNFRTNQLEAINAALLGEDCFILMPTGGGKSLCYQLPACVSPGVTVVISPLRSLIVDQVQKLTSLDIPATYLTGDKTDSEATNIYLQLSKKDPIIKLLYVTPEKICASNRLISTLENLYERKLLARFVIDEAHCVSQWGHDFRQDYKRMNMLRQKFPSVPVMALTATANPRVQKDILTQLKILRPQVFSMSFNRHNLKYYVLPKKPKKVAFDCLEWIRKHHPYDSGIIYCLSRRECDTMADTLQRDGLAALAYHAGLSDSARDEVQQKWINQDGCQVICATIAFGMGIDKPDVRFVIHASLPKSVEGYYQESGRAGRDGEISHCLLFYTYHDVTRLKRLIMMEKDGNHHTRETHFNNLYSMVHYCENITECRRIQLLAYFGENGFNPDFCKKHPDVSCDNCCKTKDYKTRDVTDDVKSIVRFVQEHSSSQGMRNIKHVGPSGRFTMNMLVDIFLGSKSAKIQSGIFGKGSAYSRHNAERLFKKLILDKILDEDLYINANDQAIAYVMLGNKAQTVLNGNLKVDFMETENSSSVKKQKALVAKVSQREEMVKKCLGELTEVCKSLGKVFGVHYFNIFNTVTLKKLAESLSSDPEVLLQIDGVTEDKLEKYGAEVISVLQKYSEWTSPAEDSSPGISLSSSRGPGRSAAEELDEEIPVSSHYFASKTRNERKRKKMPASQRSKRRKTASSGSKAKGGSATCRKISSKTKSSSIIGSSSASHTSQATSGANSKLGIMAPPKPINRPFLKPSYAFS
# Summary of the method: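 50 nM BLM preincubated 15 min at room temperature with compound in pH 8.0 Tris buffer containing 2.5 ug/ml poly(dI-dC); started with 200 nM TAMRA/BHQ-2 forked duplex and 2 mM ATP (final). Unwinding read as TAMRA fluorescence increase, two reads 2 h apart.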
# [11] = Validation screen for small molecules that induce DNA re-replication in MCF 10A normal breast cells (AID 463097); note: nearly all actives have a fitted effect of over 60% in size
# Summary of the method: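 250 MCF 10A cells/well; compound pin-transferred; 48 hr, 37 C, 5% CO2; Hoechst 40 min; imaged 405/500-530 nm. Hits = more high-intensity nuclei.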
# [12] = qHTS Assay for Identification of Small Molecule Inducers of Hypoxia Response (AID 2120; active = well fitted curve in the direction sought with a large enough effect in the signal ratio, with a control signal flat, not every such curve was filed as active; the % refers to the signal ratio)
# Summary of the method: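 HRE-bla ME-180 cells in Opti-MEM with 0.5% dialyzed FBS, pre-plated 4-5 h, then compound titration for 17 h at 37 degrees Celsius. CCF4 loaded 2.5 h at room temperature; 460/530 nm ratio gave %Activity and AC50 for induction.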
# [13] = qHTS for differential inhibitors of proliferation of Plasmodium falciparum line D10 (AID 1877);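 note: parasites grown with compound for 72 h before DNA staining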; note: potency is the fitted concentration of half-maximal effect
# [14] = Cytometric Cell-Based qHTS for Inhibitors of the mTORC1 Signaling Pathway in MEF (Tsc2-/-, p53-/-) Cells (AID 2660);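 note: percent of cells above a phospho-rpS6 to PI ratio cutoff in each well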
# Summary of the method: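 Cells are plated, treated with compound for 24 hrs at 37 degree Celsius, then fixed, blocked and immunostained for phospho-rpS6 Ser235/236. Propidium iodide counterstain follows. Per-well % positive cells is derived from the PI-normalized phospho-S6 signal.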
# [15] = High Content Imaging Cell-Based qHTS for Inhibitors of the mTORC1 Signaling Pathway in MEF (Tsc2-/-, p53-/-) Cells (AID 2666); settings: at 38.3 µM (top of the series);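 note: percent of cells scored positive for phospho-rpS6 Ser235/236 immunostaining by imaging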
# Summary of the method: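 Phospho-rpS6 (Ser235/236) immunofluorescence, normalized and scored as % positive cells using rapamycin and DMSO controls, was read in empty-vector Tsc2-/-, p53-/- MEFs after 24 h compound exposure at 37 C; propidium iodide counted cells.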
# [16] = High Content Imaging Cell-Based qHTS for Inhibitors of the mTORC1 Signaling Pathway in MEF Cells (AID 2667); note: potency is the fitted concentration of half-maximal effect
# Summary of the method: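 WT MEFs (Tsc2-/-, p53-/- re-expressing Tsc2), in DMEM + 10% FBS, were treated with compound for 24 h at 37 C. Cells were then fixed and stained for phospho-rpS6 Ser235/236 with propidium iodide as cell count. Values are % positive cells, with thresholds set against rapamycin-treated cells.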
# [17] = Cytometry Cell-Based qHTS for Inhibitors of the mTORC1 Signaling Pathway in MEF cells (AID 2668); note: potency is the fitted concentration of half-maximal effect
# Summary of the method: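 Read-out: phospho-rpS6 Ser235/236 immunofluorescence normalized to propidium iodide intensity, scored as % active cells against a rapamycin (7.5 nM) threshold. Cells: Tsc2-/-, p53-/- MEFs stably expressing WT Tsc2, compound-treated 24 hrs at 37 degree Celsius.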
# [18] = molecular target: Ubiquitin carboxyl-terminal hydrolase 2 (Homo sapiens) (UniProt O75604); test: qHTS Validation Assay for Inhibitors of Ubiquitin-specific Protease USP2a Using CHOP2 as the Reporter (AID 463106)
# Chain of Ubiquitin carboxyl-terminal hydrolase 2 (Homo sapiens) (O75604 whole entry, looked up): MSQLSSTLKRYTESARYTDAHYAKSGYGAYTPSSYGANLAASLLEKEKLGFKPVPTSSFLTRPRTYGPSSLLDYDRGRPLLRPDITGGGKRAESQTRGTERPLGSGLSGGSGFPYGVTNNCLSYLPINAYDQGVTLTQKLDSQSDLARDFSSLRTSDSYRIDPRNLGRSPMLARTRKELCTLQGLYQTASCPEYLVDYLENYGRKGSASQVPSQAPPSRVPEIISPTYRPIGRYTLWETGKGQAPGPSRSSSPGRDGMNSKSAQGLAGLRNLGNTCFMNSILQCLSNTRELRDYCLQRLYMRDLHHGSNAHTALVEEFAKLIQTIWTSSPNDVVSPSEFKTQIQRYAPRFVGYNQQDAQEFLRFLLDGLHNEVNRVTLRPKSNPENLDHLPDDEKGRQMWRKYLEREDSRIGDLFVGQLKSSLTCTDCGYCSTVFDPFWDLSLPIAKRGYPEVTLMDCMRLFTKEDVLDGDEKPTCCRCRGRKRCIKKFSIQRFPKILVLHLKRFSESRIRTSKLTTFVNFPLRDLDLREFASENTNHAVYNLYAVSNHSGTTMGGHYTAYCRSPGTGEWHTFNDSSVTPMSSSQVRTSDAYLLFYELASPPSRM
# Summary of the method: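 USP2 core (10 nM final) was preincubated with compound 30 min at RT in pH 8.0 Tris/CaCl2/beta-ME/CHAPS buffer. Ub-CHOP2 and reporter substrate (25 nM final each) were then added, with fluorescence (Ex 485/Em 531) read after 60 min. Data were normalized to NEM full inhibition and fitted to concentration-response curves.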
# [19] = molecular target: DNA polymerase III PolC-type (Bacillus subtilis (strain 168)) (UniProt P13267); test: qHTS Validation Assay for the Inhibitors of DNA Replication in Gram-Positive Bacteria (AID 485295); note: potency is the fitted concentration of half-maximal effect
# Chain of DNA polymerase III PolC-type (Bacillus subtilis (strain 168)) (P13267 whole entry, looked up): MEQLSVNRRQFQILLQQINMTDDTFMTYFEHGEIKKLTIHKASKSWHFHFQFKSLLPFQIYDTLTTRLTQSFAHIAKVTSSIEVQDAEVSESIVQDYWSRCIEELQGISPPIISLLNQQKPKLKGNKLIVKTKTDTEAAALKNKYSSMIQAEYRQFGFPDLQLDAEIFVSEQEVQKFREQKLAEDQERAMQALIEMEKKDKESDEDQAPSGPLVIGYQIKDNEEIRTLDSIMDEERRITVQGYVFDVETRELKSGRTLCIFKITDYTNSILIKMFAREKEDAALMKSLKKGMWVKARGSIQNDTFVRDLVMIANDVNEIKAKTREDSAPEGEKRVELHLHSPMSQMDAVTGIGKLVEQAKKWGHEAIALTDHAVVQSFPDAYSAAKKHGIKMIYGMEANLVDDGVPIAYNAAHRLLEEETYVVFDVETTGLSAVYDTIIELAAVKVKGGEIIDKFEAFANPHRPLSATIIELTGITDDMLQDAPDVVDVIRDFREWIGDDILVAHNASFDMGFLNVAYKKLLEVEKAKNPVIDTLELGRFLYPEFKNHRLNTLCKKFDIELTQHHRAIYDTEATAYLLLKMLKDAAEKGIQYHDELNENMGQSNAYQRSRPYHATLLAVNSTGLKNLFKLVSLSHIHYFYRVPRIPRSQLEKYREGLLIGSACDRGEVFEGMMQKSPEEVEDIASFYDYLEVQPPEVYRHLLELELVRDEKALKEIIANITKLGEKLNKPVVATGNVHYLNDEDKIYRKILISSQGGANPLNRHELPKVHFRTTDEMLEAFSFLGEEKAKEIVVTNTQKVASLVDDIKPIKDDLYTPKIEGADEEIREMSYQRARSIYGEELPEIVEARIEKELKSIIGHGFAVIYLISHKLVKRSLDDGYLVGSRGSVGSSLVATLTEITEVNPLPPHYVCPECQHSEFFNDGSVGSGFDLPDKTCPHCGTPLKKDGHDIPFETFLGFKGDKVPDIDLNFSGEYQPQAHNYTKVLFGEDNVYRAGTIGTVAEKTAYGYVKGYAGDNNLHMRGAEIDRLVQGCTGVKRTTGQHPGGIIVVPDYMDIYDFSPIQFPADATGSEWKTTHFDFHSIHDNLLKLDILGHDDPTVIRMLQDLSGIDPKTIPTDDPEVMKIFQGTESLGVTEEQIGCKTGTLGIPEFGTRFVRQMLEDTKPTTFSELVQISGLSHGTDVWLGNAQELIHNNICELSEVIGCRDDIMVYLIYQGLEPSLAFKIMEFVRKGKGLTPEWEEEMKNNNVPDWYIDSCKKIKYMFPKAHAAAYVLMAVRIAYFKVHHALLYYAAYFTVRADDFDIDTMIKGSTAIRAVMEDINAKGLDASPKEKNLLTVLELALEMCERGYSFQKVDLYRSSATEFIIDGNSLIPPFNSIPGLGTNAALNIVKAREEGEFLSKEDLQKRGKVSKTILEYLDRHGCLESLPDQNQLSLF
# Summary of the method: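 PicoGreen fluorescence (ex 480–485/em 535–540 nm) reports dsDNA synthesized on ssM13Gori template with dNTPs/NTPs. Enzyme: holoenzyme rebuilt from purified PolC, beta subunit, SSB and primase. Compound preincubated before substrate addition; RT throughout.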
# [20] = molecular target: Tumor susceptibility gene 101 protein (Homo sapiens) (UniProt Q99816); test: qHTS Validation Assay for Iinhibitors of HIV-1 Budding by Blocking the Interaction of PTAP/TSG101 (AID 485342; calls by dose curve)
# Chain of Tumor susceptibility gene 101 protein (Homo sapiens) (Q99816 whole entry, looked up, the tested form may be a part): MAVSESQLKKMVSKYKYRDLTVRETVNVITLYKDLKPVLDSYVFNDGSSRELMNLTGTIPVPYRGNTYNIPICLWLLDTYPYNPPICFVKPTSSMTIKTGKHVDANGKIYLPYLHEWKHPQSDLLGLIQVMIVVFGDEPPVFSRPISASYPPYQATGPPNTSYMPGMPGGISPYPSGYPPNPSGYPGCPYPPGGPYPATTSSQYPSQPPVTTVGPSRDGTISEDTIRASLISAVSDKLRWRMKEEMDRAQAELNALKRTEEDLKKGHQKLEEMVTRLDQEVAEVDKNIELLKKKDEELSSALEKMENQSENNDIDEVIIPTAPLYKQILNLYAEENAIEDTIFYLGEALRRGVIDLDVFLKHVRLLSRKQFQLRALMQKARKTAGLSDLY
# Summary of the method: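 FP read-out: FITC-PTAP peptide, 50 nM final, binding Tsg101 binding domain, 10 uM final; 20 min r.t.; 10 mM HEPES pH 7.5, 0.15 M NaCl, 0.01% Tween 20, 3 mM EDTA, 0.1 mM TCEP.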
SMILES,outcome [1],Potency [2],Potency [3],Potency [4],Potency [5],Potency [6],Potency [7],outcome [8],outcome [9],outcome [10],outcome [11],outcome [12],Potency [13],outcome [14],outcome [15],Potency [16],Potency [17],outcome [18],Potency [19],outcome [20]
CC(O)C(=O)O (stereo not drawn),–,–,–,–,–,–,–,–,–,–,–,inactive,–,–,–,–,–,–,–,–
CC(=O)O[C@]1(C(C)=O)CC[C@H]2[C@@H]3C[C@H](C)C4=CC(=O)CC[C@]4(C)[C@H]3CC[C@@]21C,–,–,–,–,–,–,–,–,–,–,–,inactive,–,–,–,–,–,–,–,–
COc1cc(-c2ccc(=O)[nH]n2)ccc1OC(F)F,inactive,inactive,inactive,inactive,inactive,inactive,inactive,inactive,inactive,–,inactive,–,inactive,–,–,–,–,–,–,–
CC(CCc1ccccc1)NCC(O)c1ccc(O)c(C(N)=O)c1 (stereo not drawn),inactive,7.94 µM (active),10 µM (active),10 µM (active),–,8.91 µM (active),12.6 µM (active),inactive,inactive,inactive,inactive,–,12.6 µM (active),inactive,inactive,inactive,inactive,inactive,inactive,inactive
O=C(O)c1cc2cc(Cc3cccnc3)ccc2o1,inactive,inactive,inactive,inactive,inactive,inactive,inactive,inactive,inactive,–,inactive,–,inactive,inactive,inactive,inactive,inactive,inactive,inactive,inactive
C=CCc1ccc(O)c(OC)c1,–,–,–,–,–,–,–,–,–,–,–,inactive,–,–,–,–,–,–,–,–
CC(=O)O[C@H]1C[C@@H]2CC[C@@H]3[C@H](CC[C@@]4(C)[C@H]3C[C@H]([N+]3(C)CCCCC3)[C@@H]4OC(C)=O)[C@@]2(C)C[C@@H]1[N+]1(C)CCCCC1,–,–,–,–,–,–,–,–,–,–,–,–,–,–,inactive,inactive,inactive,inactive,inactive,inactive
N[C@@H](Cc1cnc[nH]1)C(=O)O,inactive,inactive,inactive,inactive,inactive,inactive,inactive,inactive,inactive,–,inactive,–,inactive,inactive,inactive,inactive,inactive,inactive,inactive,inactive
COc1cc(NS(C)(=O)=O)ccc1Nc1c2ccccc2nc2ccccc12,–,1 µM (active),0.891 µM (active),0.891 µM (active),2.51 µM (active),1 µM (active),1.41 µM (active),inactive,–,–,–,–,1.41 µM (active),–,inactive,3.69 µM (active),0.521 µM (active),inactive,–,inactive
COC(=O)[C@H]1[C@H]2C[C@H]3c4[nH]c5ccccc5c4CCN3C[C@H]2CC[C@@H]1O,inactive,–,–,inactive,inactive,–,inactive,inactive,inactive,–,inactive,–,inactive,inactive,inactive,inactive,inactive,inactive,inactive,inactive
CCCC1O[C@@H]2C[C@H]3[C@@H]4CCC5=CC(=O)C=C[C@]5(C)[C@H]4[C@@H](O)C[C@]3(C)[C@]2(C(=O)CO)O1 (stereo partly drawn),–,–,–,–,–,–,–,–,–,–,–,–,–,inactive,inactive,inactive,inactive,inactive,inactive,inactive
C[N+]1(CCCCC[N+]2(C)CCCC2)CCCC1,–,inactive,inactive,inactive,inactive,inactive,inactive,inactive,inactive,–,inactive,–,inactive,inactive,inactive,inactive,inactive,inactive,inactive,inactive
CNCCC(Oc1ccccc1C)c1ccccc1 (stereo not drawn),inactive,7.94 µM (active),–,–,–,–,inactive,inactive,inactive,–,inactive,–,inactive,inactive,inactive,inactive,inactive,inactive,inactive,inactive
O=C1CCC(c2ccc(-n3ccnc3)cc2)=NN1,inactive,inactive,inactive,inactive,inactive,inactive,inactive,inactive,inactive,inactive,inactive,–,inactive,inactive,inactive,inactive,inactive,inactive,inactive,inactive
Oc1ccc(O)cc1,–,8.91 µM (active),–,11.2 µM (active),–,12.6 µM (active),12.6 µM (active),inactive,inactive,–,–,–,–,–,–,inactive,–,inactive,5.32 µM (active),inactive
CC(=O)Oc1ccc(C(c2ccc(OC(C)=O)cc2)c2ccccn2)cc1,–,–,–,–,–,–,–,–,–,–,–,inactive,–,–,–,–,–,–,–,–
CC(C)COC(=O)OCN1C(=O)CN(CCN2CC(=O)N(COC(=O)OCC(C)C)C(=O)C2)CC1=O,inactive,inactive,inactive,inactive,inactive,–,inactive,–,inactive,inactive,inactive,–,inactive,inactive,inactive,inactive,inactive,inactive,inactive,inactive
